# Screens from PubChem.
# Artemis inh = inhibitors of human Artemis endonuclease activity; inhibition, % at 10 µM; Q96SD1; AID 686954; recombinant Artemis, quenched FAM hairpin cleavage fluorescence; 30,000 tested, 0.78% active;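 active = at 10 µM dose, at least 30% inhibition, measured as corrected fluorescence normalized to stimulator and neutral control wells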
# Target sequence (Q96SD1 whole entry, looked up): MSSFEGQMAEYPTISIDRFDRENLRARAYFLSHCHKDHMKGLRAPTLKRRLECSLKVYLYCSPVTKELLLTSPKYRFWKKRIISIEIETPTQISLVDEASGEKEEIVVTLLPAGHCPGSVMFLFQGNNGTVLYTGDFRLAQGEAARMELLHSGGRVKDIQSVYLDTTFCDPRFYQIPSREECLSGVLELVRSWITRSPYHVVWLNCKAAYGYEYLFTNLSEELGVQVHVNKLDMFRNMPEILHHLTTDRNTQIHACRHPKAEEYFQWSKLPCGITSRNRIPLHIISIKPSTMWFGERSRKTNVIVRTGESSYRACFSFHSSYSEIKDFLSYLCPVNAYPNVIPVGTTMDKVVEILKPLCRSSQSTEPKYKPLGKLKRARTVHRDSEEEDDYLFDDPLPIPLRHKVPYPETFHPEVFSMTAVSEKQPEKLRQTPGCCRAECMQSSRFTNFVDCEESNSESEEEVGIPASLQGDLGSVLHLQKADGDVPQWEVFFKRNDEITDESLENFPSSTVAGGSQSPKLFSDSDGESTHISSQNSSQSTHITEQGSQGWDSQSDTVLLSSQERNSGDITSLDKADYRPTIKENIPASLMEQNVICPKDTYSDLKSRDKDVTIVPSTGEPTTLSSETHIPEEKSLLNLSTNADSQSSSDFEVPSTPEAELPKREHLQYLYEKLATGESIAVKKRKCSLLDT
# * hit, by the source's call. This is one part of a sample in which hits are shown more often than they occur.
SMILES,Artemis inh
CC12CCC(C(=O)N(NC(=O)c3cc(Cl)ccc3O)C1=O)C2(C)C (centres undefined),-2.6
O=C(COC(=O)C1(c2ccccc2F)CCCC1)N1CCOCC1,-5.4
COc1cc(NC(=S)N2CCN(C(c3ccccc3)c3ccccc3)CC2)cc(OC)c1,8.9
Cc1ccc(S(=O)(=O)N2C(=O)C(c3ccccc3)SC2=Nc2ccccc2)cc1 (centres undefined),5.3
Cc1nc(=S)n(-c2ccccc2)[nH]1,-4.6
Cc1cccc(C)c1NC(=O)/C(=C/c1ccco1)c1ccccc1,0.1
C/C(=N\NC(=O)C(NC(=O)c1ccccc1)C(C)C)c1ccccc1 (centres undefined),6.4
Cc1cc(NS(=O)(=O)c2ccc(NC(NC(=O)C(C(F)(F)F)C(F)(F)F)(C(F)(F)F)C(F)(F)F)cc2)no1,-3.1
COc1ccc(NC(=O)CSc2nc3c(cc2C#N)CN(C)CC3)cc1,37.0*
CC1Cc2ccccc2N1C(=O)CSc1nnc2c(n1)[nH]c1ccccc12 (centres undefined),35.5*
CC1=NN(c2cccc(C(=O)O)c2)C(=O)/C1=C\C=C\c1ccco1,30.9*
COc1ccc(N=CC2=C(O)c3ccccc3C2=O)cc1,3.4
Nc1ccc2nc(-c3ccccn3)[nH]c2c1,45.3*
O=C(O)c1cc(-c2ccco2)nc2ccc(Br)cc12,42.3*
Nc1ccc(-c2ccc(N)cc2C(F)(F)F)c(C(F)(F)F)c1,1.2
CC(C)(C)c1ccc(OCCC(=O)NC2=NCCS2)cc1,-0.1
CCCCCCn1cnc2c(c1=O)c1nc3ccccc3nc1n2/N=C/c1ccco1,31.8*
C=CCNC(=O)C1CC(=O)N(c2ccc(OCC(=O)NCc3ccccc3)cc2)C1 (centres undefined),-3.9
ONC=Nc1cccc2nonc12,-0.7
CCCCn1c2nc3ccccc3nc2c2c(=O)n(CCC)cnc21,6.7
CC(=O)N(CCCCN1C(=O)c2ccccc2C1=O)c1ccc(C)cc1,5.1
COc1ccc(-c2nn(-c3ccccc3)cc2CO)cc1,3.7
CCCC1(CCC)NC(=O)N(CC(=O)N2CCN(C(=O)c3ccco3)CC2)C1=O,-5.0
CCn1c(SCC(=O)Nc2sc3c(c2C#N)CCCC3)nnc1-c1ccco1,7.8
O=C(Nc1nccs1)C1CCN(S(=O)(=O)c2c(Cl)cccc2Cl)CC1,-4.5
SMILES,Artemis inh
Nc1ccc2oc(=O)c3ccccc3c2c1,2.7
CCCN(CC1CC1)c1nc(N)c2c(N)nc(OC)cc2c1C#N,48.6*
CC(C(=O)O)N1C(=O)/C(=C/C=C/c2ccco2)SC1=S (centres undefined),39.7*
CCSC1=N/C(=C\c2ccc3c(c2)OCO3)C(=O)S1,5.4
Nc1ccc2nc(-c3ccc(N)c(Cl)c3)[nH]c2c1,22.5
CC(C)(C)Nc1nc(NN)nc(NC(C)(C)C)n1,42.9*
COc1ccc(/C=N/NC(=O)c2nc(-c3ccccc3)cc(-c3ccccc3)n2)cc1,35.3*
COc1ccc(CC(=O)N2CCN(c3ccc(C4=NNC(=O)CC4C)cc3)CC2)cc1 (centres undefined),5.2
Cc1ccc(S(=O)(=O)CCc2nc3ccccc3n2CCC#N)cc1,-10.0
CCN1C(=O)N(c2ccc(Cl)cc2)C(C)=CC1(C)C,7.1
CC1CCCCN1C(=O)Cn1c(=O)n(C2CCCCC2)c(=O)c2ccccc21 (centres undefined),1.8
CNc1nc(Cl)nc(NC(C)(C)C)n1,0.4
N#Cc1c(-c2ccccc2)nc2n(-c3ccccc3)nc(C(=O)Nc3ccccc3)n2c1=O,10.1
O=c1c2ccccc2nc(N/N=C/c2ccc(O)cc2)n1O,28.7
CCCc1nnc(N2C(=O)c3cccc4cccc(c34)C2=O)s1,5.2
FC(F)(F)C(Oc1nc(Nc2ccc(Cl)cc2)nc(N2CCOCC2)n1)C(F)(F)F,2.8
CC(C)(C)NC(=O)CSC(=Nc1cccc(F)c1)NC#N,0.7
COc1ccc(/C=C2\N=C(SC)SC2=O)cc1OC,-1.7
CCN(C(=O)c1cc2cccc(OC)c2oc1=O)C1CCCCC1,4.7
COc1ccc(-c2nnc(SCC(=O)NC(C)C)n2CC2CCCO2)cc1OC (centres undefined),-6.1
CC1CC(C)CN(Cc2nc(N)nc(Nc3ccc4ccccc4c3)n2)C1 (centres undefined),16.3
Clc1ccc(-c2nnc3sc(-c4ccc(Br)o4)nn23)cc1,-64.4
CCOC(=O)c1c(NC(=O)CSc2nnnn2-c2ccccc2)sc2c1CCC(C)C2 (centres undefined),-4.4
O=C(CCSc1nc(-c2ccco2)cc(C(F)(F)F)n1)N1CCCc2ccccc21,1.9
Cc1cccc(C)c1OCC(=O)N/N=C/c1ccc2c(c1)OCO2,-5.3
SMILES,Artemis inh
C=CCNC(=S)N/N=C/c1ccc(-c2cc(Cl)ccc2Cl)o1,1.0
CCOC(=O)/C(C#N)=C1/C=Cc2ccccc2N1CC,0.2
O=C1c2ccccc2C(=O)N1CCC1=CCCCC1,-1.4
COC(=O)C1=C(C(=O)OC)SC2(S1)C(C(=O)OC)=C(C(=O)OC)SC1=C2c2cc(C)ccc2NC1(C)C,-1.9
CCC1SC2=NC(C)=C(C(=O)OC)C(c3cccs3)N2C1=O (centres undefined),3.6
Cc1cc(Nc2nc3ccccc3[nH]c2=O)n(-c2ccccc2)n1,3.9
Cc1ccc(O)c(N=CC2=C(O)c3ccccc3C2=O)c1,38.0*
CC(C)(C)NC(=O)c1ccc(Sc2ccccc2)c([N+](=O)[O-])c1,6.2
O=C(Cc1cn2ccsc2n1)OCc1ccccc1,-6.2
Cc1ccc(CNC(=O)CSCC(=O)O)cc1,1.0
c1cncc(-c2nnc3sc(C4CCCCC4)nn23)c1,2.4
O=[N+]([O-])c1cc(/C=N/N2CCN(C3c4ccccc4-c4ccccc43)CC2)ccc1Cl,-0.1
O=C(CN1C(=O)C2CC=CCC2C1=O)NCC1COc2ccccc2O1 (centres undefined),-0.2
Oc1ccccc1-c1nc(N2CCN(Cc3ccccc3)CC2)c2ccccc2n1,13.0
Cc1sc(NC(=O)C2CCCCC2C(=O)O)c(C(N)=O)c1-c1ccc(C(C)(C)C)cc1 (centres undefined),40.1*
N=c1c(C(=O)NCc2ccccc2)cc2c(=O)n3ccccc3nc2n1Cc1ccco1,30.6*
Oc1ccc(Cl)cc1C(C#Cc1ccccc1)N1CCOCC1 (centres undefined),0.6
Cc1ccc(CNC(=O)c2cc3c(=O)n4ccccc4nc3n(Cc3ccco3)c2=N)cc1,41.3*
COc1ccc2nc(-c3cccc(N)c3)[nH]c2c1,1.3
S=c1[nH]nc(C2COc3ccccc3O2)o1 (centres undefined),30.6*
COC(=O)NCc1cccc(CNC(=O)OC)c1,8.7
CNc1nc(SCc2ccc(C)cc2)nc2c1CCCC2,-3.6
O=C(CSc1nnc(C2CC2)n1-c1ccccc1)Nc1ccc(N2CCOCC2)cc1,-2.4
Cc1cc(NC(=O)COC(=O)CCCOc2ccc(Cl)cc2C)no1,0.3
CCN1CCN(C(=O)CN2C(=O)c3cccc4cccc2c34)CC1,-10.1
